# In PMC5540273 (PLoS ONE, 2017):
# Assays:
# [1] = system: CDK2
# [2] = system: CDK5
# [3] = system: CDK7
# [4] = system: CDK8
# [5] = system: CDK9
# 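Note: kd values determined as follow-up on hits from a single-replicate KINOMEscan panel screen.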
compound,measurement,setting,value
COC(=O)C(NC(=O)NC1CCN(c2ccnc(Nc3ccc(F)cc3)n2)C1)c1ccccc1 (stereo not shown) [GSK1379712],Kd,[1],> 10 µM
Cc1ccc(-c2nc(Nc3ccncc3)c3ccccc3n2)s1 [GSK189015],Kd,[2],> 10 µM
Nc1cccc(-c2ccc3c(N)n[nH]c3c2)n1 [GSK2192730],Kd,[3],> 10 µM
O=C(Nc1n[nH]c2nc(-c3ccco3)c(Br)cc12)C1CCN(Cc2ccccc2)C1.O=C(O)[C@H](O)[C@@H](O)C(=O)O (stereo not shown) [SB-742034],Kd,[3],1.1 µM
Cc1cnc(N)c(/C=C/c2cncc(C(=O)NCCc3ccc(Cl)cc3Cl)c2)c1.Cl [GSK190937],Kd,[4],1.1 µM
Cc1c(Cn2c3ccccc3n3c(=O)cc(N4CCOCC4)nc23)cccc1C(F)(F)F [GSK2306394],Kd,[5],> 10 µM
Cc1nccc(-c2c(-c3ccc(F)cc3)ncn2CCCN2CCOCC2)n1.Cl [SB-282975],Kd,[5],> 10 µM
